One test has as its target Albumin (Bos taurus) (UniProt P02769). The test is described as follows: compounds binding labelled BSA control protein – biochemical, small-molecule microarray, Alexa647 label, 635/667 nm fluorescence, artefact control for SMM control protein annotation, profiling panel (AID 1118).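 Further: score merges 667 nm emission intensity and signal-to-noise per printed compound spot.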 The conditions noted are these: BSA-A647 binding, fluorescence 635 nm, higher = more signal.

Test [1] can be described thus: probe aXIP binding to arrayed compounds – biochemical, NeuroSMM set, 635/667 nm fluorescence, primary screen (AID 1119).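 Further: probe is the protein aXip251-270 applied at 1 µg/mL to compound-printed slides; binding of probe to printed compounds measured as 667 nm fluorescence plus signal to noise.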 The conditions noted are these: small-molecule microarray, higher = more signal, called active from +8 up or from −8 down.
Test [2] can be described thus: probe aNOTCH3 binding on compound microarray – biochemical, small-molecule microarray, 635/667 nm fluorescence, primary screen (AID 1120).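 Further: probe is a biotin-tagged antibody raised against NOTCH3 rather than NOTCH3 protein; score merges spot fluorescence near 667 nm with spot signal to noise.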 The conditions noted are these: higher = more signal.
A short description of test [3]: probe aNOTCH2 binding on compound microarray – biochemical, small-molecule microarray, 635/667 nm fluorescence, primary screen (AID 1121).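 Further: score merges feature fluorescence read at 667 nm with its signal to noise.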 The conditions noted are these: higher = more signal.
The target of test [4] is Carbonic anhydrase 2 (Homo sapiens) (UniProt P00918). The test is described as follows: compounds binding carbonic anhydrase 2 – biochemical, small-molecule microarray, Alexa647-labelled CAII, profiling panel (AID 1122). Particulars: CAII-A647 binding fluorescence, higher = more signal.
Test [5] can be described thus: COS7 lysate on small-molecule microarray, probe aHis, 635 nm (AID 1123).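 Further: z-score combines 667nm fluorescence intensity with signal-to-noise per printed compound spot.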 Particulars: COS7 cell lysate, fluorescence, higher = more signal.
Test [6] in a line: probe aLAP1 signal on lysate-treated microarray – cell lysate, small-molecule microarray, COS7 lysate, primary screen (AID 1124).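 Further: lysate comes from COS7 cells expressing LAP1 and is applied at 0.3 µg/mL; score merges spot fluorescence near 667 nm with signal-to-noise over triplicate slides.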 The conditions noted are these: probe aLAP1, fluorescence, higher = more signal.
In the next test the test system is Sam68 (KHDRBS1). As to the kind of experiment: compounds binding KHDRBS1 protein – biochemical, small-molecule microarray, 635 nm fluorescence, primary screen (AID 1125).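 Further: score merges 667 nm channel intensity with signal to noise over triplicate slides.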 The conditions noted are these: higher = more signal.
Test [7] relates to Chordin-like protein 2 (CHRDL2). As to the kind of experiment: compounds binding chordin-like 2 – biochemical, small-molecule microarray, 635 nm fluorescence, primary screen (AID 1126).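 Further: printed compound slides probed with Chrdl2 protein at 4 µg/mL for 1 h at 4 C; score merges 667 nm emission intensity with signal to noise over three replicate slides.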 Particulars: fluorescence 635 nm, higher = more signal.
Test [8] concerns the target Concanavalin-A (Canavalia ensiformis) (UniProt P02866). The test is described as follows: compounds binding concanavalin A lectin – biochemical, small-molecule microarray, Alexa647 label, 635 nm, artefact control for SMM control protein annotation, primary screen (AID 1127).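 Further: z combines 667 nm emission intensity with signal-to-noise across three replicate slides.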 Particulars: ConA-A647 binding fluorescence, higher = more signal.
The nature of test [9]: compounds binding Alexa647 anti-His antibody – biochemical, small-molecule microarray, 635 nm fluorescence, artefact control for SMM control protein annotation, primary screen (AID 1128).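 Further: score merges feature fluorescence with signal-to-noise for each printed compound spot.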 Particulars: higher = more signal.
In test [10] the test system is Human papillomavirus type 1a E7 protein (residues 1-88). As to the kind of experiment: HPV1a E7 small-molecule binders, primary screen, biochemical, small-molecule microarray, residues 1-88, 635 nm (AID 1129). The conditions noted are these: small-molecule microarray binding, fluorescence 635 nm; higher = more signal.
Test [11] has as its target Focal adhesion kinase 1 (Homo sapiens) (UniProt Q05397). The test is described as follows: PTK2 protein binding on printed compound slides – biochemical, small-molecule microarray, 635/667 nm fluorescence, BSA, DTT, primary screen (AID 1130).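 Further: composite of spot emission at 667 nm and signal to noise over triplicate slides.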 Particulars: 635 nm fluorescence, higher = more signal.
Test [12] relates to Fibrinogen (Alexa647-labelled). The test is described as follows: Alexa647-fibrinogen binding to printed small molecules – biochemical, small-molecule microarray, 635/667 nm fluorescence, artefact control for SMM control-protein annotation, profiling panel (AID 1131).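 Further: z-score merges 667 nm fluorescence with per-spot signal-to-noise over triplicate slides.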 The conditions noted are these: fibrinogen-A647 binding fluorescence, higher = more signal.
Test [13] has as its target Follistatin (Homo sapiens) (UniProt P19883). The test is described as follows: FST protein binding to printed compounds – biochemical, small-molecule microarray, 635/667 nm fluorescence, primary screen (AID 1132). The conditions noted are these: 635 nm fluorescence, higher = more signal.
Test [14] concerns the target Fibroblast growth factor 2 (Homo sapiens) (UniProt P09038). As to the kind of experiment: basic fibroblast growth factor binding to printed compounds – biochemical, small-molecule microarray, 635/667 nm fluorescence, primary screen (AID 1133). The conditions noted are these: FGF2, fluorescence 635/667, higher = more signal.
Test [15] in a line: JC-1 mitochondrial potential readout, lung cancer cells – cell-based, A549, JC-1 fluorescence, basal, 24 h, 100 nL, profiling panel (AID 1138).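 Further: A549 lung adenocarcinoma cells under basal conditions with no added stimulus; test concentration not given here.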 The conditions noted are these: higher = more signal.
A further test concerns Lefty1. As to the kind of experiment: Lefty1 protein binding to printed compounds – biochemical, small-molecule microarray, 635/667 nm fluorescence, primary screen (AID 1139). Particulars: fluorescence 635/667, higher = more signal.
For test [16], the system named is wheat germ agglutinin (Triticum aestivum), Alexa647-labelled. The test is described as follows: Alexa647-WGA lectin binding to printed small molecules – biochemical, small-molecule microarray, 635/667 nm fluorescence, artefact control for SMM control-protein annotation, profiling panel (AID 1140).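 Further: score merges 667 nm feature emission with signal to noise over triplicate slides.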 The conditions noted are these: WGA-A647 binding, 635 nm fluorescence, higher = more signal.

Test [17] addresses Luciferin 4-monooxygenase (Photinus pyralis) (UniProt P08659). As to the kind of experiment: inhibition of purified Photinus pyralis luciferase – biochemical, luminescence, purified enzyme, 2006 set, primary screen (AID 1141).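 Further: cell-free assay with purified firefly luciferase at 100 ng per well in PBS; test concentration not given here.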 The conditions noted are these: purified firefly luciferase, SteadyGlo luminescence, 30 min; higher = more signal, called active from +8 up or from −8 down.

This is an account of results in PubChem BioAssay.

Calls of active or inactive are those of the source.

Concanavalin-A (Canavalia ensiformis), sequence (P02866 whole entry, looked up): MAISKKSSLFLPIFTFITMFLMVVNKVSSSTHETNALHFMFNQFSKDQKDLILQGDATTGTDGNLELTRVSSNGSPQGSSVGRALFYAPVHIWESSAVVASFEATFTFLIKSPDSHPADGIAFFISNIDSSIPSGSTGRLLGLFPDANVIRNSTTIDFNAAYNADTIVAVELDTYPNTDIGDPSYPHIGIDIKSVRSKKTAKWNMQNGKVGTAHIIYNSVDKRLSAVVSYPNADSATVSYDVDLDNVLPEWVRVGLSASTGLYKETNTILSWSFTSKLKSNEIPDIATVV
Albumin (Bos taurus), sequence (P02769 whole entry, looked up): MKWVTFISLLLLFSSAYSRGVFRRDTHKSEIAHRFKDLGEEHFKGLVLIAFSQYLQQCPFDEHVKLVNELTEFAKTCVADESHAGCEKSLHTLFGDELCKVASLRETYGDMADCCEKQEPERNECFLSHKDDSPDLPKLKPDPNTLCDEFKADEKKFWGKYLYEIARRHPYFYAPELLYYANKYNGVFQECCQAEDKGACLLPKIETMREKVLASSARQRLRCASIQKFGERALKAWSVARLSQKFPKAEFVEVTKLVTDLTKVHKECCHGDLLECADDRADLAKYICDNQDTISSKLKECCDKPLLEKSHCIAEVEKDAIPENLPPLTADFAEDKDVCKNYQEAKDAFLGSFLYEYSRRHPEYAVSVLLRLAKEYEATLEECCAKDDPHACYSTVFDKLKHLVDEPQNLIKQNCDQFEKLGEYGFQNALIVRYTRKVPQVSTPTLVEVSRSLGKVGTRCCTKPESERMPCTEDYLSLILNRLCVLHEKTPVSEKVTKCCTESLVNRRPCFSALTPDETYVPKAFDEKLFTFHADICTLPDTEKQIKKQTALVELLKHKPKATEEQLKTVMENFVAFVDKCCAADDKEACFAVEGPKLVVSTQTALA
Fibroblast growth factor 2 (Homo sapiens), sequence (P09038 whole entry, looked up): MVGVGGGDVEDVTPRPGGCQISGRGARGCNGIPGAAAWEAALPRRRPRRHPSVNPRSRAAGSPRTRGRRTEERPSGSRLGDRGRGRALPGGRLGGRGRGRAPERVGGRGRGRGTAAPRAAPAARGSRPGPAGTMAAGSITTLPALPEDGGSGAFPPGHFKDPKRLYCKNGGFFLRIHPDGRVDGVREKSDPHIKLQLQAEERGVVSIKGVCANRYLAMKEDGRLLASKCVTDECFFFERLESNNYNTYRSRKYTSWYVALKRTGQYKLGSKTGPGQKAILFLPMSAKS
Focal adhesion kinase 1 (Homo sapiens), sequence (Q05397 whole entry, looked up): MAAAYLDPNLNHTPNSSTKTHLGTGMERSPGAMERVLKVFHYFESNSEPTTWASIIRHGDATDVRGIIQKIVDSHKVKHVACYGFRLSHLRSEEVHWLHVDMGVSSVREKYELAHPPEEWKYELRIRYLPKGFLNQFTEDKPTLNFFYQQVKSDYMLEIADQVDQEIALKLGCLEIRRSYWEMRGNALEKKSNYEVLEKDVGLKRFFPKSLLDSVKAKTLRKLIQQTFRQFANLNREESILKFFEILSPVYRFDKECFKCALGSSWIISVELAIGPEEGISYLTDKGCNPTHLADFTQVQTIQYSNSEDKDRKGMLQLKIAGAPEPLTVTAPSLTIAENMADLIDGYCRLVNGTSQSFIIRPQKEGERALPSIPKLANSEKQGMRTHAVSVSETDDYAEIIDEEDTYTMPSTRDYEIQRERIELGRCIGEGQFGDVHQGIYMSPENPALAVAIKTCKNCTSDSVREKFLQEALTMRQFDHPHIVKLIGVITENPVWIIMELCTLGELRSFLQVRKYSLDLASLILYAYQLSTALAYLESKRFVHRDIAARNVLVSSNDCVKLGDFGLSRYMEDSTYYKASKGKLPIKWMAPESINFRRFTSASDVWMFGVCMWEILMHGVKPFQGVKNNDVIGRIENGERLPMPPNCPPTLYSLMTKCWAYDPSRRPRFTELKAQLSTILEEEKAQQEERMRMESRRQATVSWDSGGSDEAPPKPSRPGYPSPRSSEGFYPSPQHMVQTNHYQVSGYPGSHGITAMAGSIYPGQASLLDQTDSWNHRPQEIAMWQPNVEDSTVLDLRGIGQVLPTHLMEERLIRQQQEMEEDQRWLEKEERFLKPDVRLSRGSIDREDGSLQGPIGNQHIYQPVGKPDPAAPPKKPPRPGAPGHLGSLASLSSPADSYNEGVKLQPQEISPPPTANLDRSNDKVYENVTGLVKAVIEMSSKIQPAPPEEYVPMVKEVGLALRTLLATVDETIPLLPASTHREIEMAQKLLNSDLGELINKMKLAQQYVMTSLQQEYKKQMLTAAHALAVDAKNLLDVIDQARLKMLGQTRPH
Luciferin 4-monooxygenase (Photinus pyralis), sequence (P08659 whole entry, looked up): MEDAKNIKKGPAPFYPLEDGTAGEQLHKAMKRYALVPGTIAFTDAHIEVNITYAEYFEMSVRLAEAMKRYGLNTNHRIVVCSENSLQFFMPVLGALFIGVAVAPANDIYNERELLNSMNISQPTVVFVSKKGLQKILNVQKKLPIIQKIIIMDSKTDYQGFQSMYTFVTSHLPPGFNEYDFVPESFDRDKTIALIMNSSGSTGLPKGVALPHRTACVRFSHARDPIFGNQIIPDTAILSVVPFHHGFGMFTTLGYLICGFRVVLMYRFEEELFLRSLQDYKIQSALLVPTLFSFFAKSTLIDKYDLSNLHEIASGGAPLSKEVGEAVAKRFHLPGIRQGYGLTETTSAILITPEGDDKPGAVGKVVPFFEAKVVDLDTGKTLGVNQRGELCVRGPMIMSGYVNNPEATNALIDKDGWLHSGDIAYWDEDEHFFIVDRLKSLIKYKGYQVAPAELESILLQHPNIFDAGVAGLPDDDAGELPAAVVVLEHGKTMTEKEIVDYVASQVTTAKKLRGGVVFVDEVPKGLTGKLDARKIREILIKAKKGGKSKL
Follistatin (Homo sapiens), sequence (P19883 whole entry, looked up): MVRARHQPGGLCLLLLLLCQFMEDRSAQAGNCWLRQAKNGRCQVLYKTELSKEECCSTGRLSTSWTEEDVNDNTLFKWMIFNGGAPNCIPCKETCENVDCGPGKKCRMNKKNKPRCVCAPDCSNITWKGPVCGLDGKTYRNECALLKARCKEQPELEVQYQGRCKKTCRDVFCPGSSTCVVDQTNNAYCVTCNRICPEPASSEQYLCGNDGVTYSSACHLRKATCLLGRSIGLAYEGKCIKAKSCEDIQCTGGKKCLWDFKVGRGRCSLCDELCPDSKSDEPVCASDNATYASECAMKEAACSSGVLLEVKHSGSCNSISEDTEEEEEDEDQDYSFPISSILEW

For `COc1ccc(/C=C/C(=O)c2cccc(OCC(=O)OC(C)(C)C)c2)cc1`, the composite z-score with Albumin (Bos taurus) was 0.396; in test [2], -0.176; in test [3], -0.133; in test [4], -0.0082; in [5], 0.872; in [6], 0.651. In addition, the composite z-score is 1.02 in the test on Sam68 (KHDRBS1); -0.55 in test [7]; 0.4 in test [8]; 0.0179 in [9]; 0.67 in test [10]; 0.168 in test [11]. For the same molecule, the composite z-score is 0.158 in [12]; -0.708 in test [13]; -0.453 in test [14]; -0.51 with Lefty1; 0.248 in [16]. Besides, the composite Z-score in test [1] was -0.0202 (inactive). Further, the z-score is 1.57 in [15] and -2.64 (inactive) in test [17].
Consider `CC(C)C[C@@H]1NC(=O)[C@H]2C[C@@H](C(=O)NCCCC[N+](C)(C)C)[C@@H](c3cccc(OCCO)c3)N2C1=O`, for which the composite z-score in the test with Albumin (Bos taurus) is 0.252; in test [2], 0.217; in test [3], -0.19; in test [4], 0.475; in test [5], 1.89; in test [6], 0.987. Besides, the composite z-score with Sam68 (KHDRBS1) is 0.848; in [7], 0.938; in test [8], 0.476; in test [9] it was 3.29; in [10], -0.146; in test [11] it was -0.153. For the same molecule, the composite z-score in test [12] was -0.236; in test [13], 1.25; in test [14], 1.61; with Lefty1, 1.39; in test [16], -0.102. The composite Z-score in [1] is 0.331 (inactive). The z-score in test [15] was 1.31; in test [17] it was -1.97 (inactive).
In the case of `C=CCC(OC(C)=O)[C@@H]1[C@@H](N(Cc2ccc(-c3ccccc3)cc2)C(=O)c2ccc(-c3ccccc3)cc2)c2cc(OCCCO)ccc2N1C(=O)c1ccc(-c2ccccc2)cc1` (stereo not given in full), the composite z-score was 0.0452 in the test with Albumin (Bos taurus); 0.11 in test [2]; 0.0086 in test [3]; -0.0914 in [4]; 0.57 in test [5]; -0.0163 in test [6]. Also, the composite z-score in the test on Sam68 (KHDRBS1) was -0.821; in test [7] it was 0.0312; in [8], -0.473; in test [9] it was -0.726; in test [10], 0.274; in test [11] it was 0.63. Moreover, the composite z-score in test [12] is -0.705; in test [13], 0.288; in [14], -0.215; with Lefty1 it was -0.418; in [16], 0.0316. Further, the composite Z-score in [1] was -0.254 (inactive). In addition, the z-score was 2.51 in test [15] and -1.15 (inactive) in test [17].
Take `C=CC[C@]1(C(=O)N(C)C)N=C(c2ccc(OCCCO)cc2)O[C@H]1c1ccccc1CN=[N+]=[N-]`: the composite z-score in the test with Albumin (Bos taurus) is 0.79; in [2] it was -0.014; in [3], 0.0111; in test [4], 0.548; in [5], 2.11; in [6], 0.79. The composite z-score is 1.04 in the test on Sam68 (KHDRBS1); -0.474 in test [7]; 1.11 in [8]; 1.84 in test [9]; 1.23 in [10]; 0.418 in test [11]. For the same molecule, the composite z-score in [12] is 0.415; in [13] it was 1.27; in test [14], 0.521; in the test with Lefty1, -0.168; in [16], 0.757. In addition, the composite Z-score in test [1] was 0.328 (inactive). Also, the z-score in test [15] is 2.49; in test [17] it was -1.12 (inactive).
Consider `CC(C)(C)OC(=O)CC[C@]1(C(=O)NCc2ccccc2)COC(c2ccc(OCCCO)cc2)=N1`, for which the composite z-score turned out to be 0.875 with Albumin (Bos taurus); 0.0128 in test [2]; 0.0377 in test [3]; 0.673 in test [4]; 2.41 in test [5]; 1.49 in test [6]. The composite z-score was 1.25 in the test on Sam68 (KHDRBS1); -1.45 in test [7]; 0.255 in [8]; -0.518 in test [9]; 1.25 in test [10]; 0.444 in [11]. Moreover, the composite z-score in test [12] is 0.694; in test [13], -0.0444; in [14], -1.04; in the test with Lefty1, -0.986; in [16] it was 1.33. For the same molecule, the composite Z-score in test [1] is 0.603 (inactive). For the same molecule, the z-score in [15] was 0.695; in test [17] it was -0.714 (inactive).
